Source: the supplement of paper PMC11732987, “Enantioselective OTUD7B fragment discovery through chemoproteomics screening and high-throughput optimisation” (Communications Chemistry, 2025)

Experiments:
Assay in all cases: log2 ratio of Biotin-Ahx-Ub-VS probe labelling (fragment/DMSO); higher = less target engagement (more negative = stronger competition), active = hit call of the paper (q ≤ 0.05, log2 ratio ≤ -1)
Conditions in all cases: compound concentration: 200 uM; treatment time: 3 h
USP16 = USP16 (UniProt Q9Y5T5)
Sequence of USP16 (Q9Y5T5 whole entry, looked up, the tested form may be a part): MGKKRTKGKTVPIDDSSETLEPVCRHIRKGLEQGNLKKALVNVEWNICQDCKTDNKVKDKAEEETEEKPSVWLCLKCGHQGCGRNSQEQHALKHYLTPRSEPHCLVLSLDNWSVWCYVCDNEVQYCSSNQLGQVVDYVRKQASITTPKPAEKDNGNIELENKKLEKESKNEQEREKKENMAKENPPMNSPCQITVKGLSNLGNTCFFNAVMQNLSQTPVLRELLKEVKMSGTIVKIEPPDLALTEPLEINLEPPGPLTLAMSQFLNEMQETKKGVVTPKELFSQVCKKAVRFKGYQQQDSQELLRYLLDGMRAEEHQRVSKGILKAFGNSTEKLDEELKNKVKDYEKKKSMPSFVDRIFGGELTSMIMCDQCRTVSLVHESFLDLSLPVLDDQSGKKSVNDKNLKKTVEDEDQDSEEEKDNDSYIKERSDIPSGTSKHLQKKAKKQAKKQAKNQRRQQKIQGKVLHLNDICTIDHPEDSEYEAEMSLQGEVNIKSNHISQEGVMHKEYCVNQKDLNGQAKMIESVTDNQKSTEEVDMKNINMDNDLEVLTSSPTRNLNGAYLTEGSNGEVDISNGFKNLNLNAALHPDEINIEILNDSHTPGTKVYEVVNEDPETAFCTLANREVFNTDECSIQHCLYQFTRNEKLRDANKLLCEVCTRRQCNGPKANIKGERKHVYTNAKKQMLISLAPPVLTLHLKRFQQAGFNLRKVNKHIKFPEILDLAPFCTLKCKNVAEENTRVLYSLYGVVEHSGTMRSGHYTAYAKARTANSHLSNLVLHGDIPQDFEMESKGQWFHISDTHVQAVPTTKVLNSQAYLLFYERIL
In short: (§1)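 Global-median-normalised Spectronaut label-free quantities were compared by unpaired t-test, and values are average log2 ratios of fragment over vehicle. Only proteins with ≥2 unique peptides were used. HEK293T lysate (495 µg per sample) was treated in triplicate with fragment at 200 µM or vehicle for 3 h and then with Biotin-Ahx-Ub-VS at 0.5 µM final for 1 h. Labelled DUBs were then NeutrAvidin-enriched, digested with LysC and trypsin, and run by diaPASEF LC-MS/MS.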

USP19 = target: T1, USP19 (UniProt O94966)
T1 sequence (whole entry): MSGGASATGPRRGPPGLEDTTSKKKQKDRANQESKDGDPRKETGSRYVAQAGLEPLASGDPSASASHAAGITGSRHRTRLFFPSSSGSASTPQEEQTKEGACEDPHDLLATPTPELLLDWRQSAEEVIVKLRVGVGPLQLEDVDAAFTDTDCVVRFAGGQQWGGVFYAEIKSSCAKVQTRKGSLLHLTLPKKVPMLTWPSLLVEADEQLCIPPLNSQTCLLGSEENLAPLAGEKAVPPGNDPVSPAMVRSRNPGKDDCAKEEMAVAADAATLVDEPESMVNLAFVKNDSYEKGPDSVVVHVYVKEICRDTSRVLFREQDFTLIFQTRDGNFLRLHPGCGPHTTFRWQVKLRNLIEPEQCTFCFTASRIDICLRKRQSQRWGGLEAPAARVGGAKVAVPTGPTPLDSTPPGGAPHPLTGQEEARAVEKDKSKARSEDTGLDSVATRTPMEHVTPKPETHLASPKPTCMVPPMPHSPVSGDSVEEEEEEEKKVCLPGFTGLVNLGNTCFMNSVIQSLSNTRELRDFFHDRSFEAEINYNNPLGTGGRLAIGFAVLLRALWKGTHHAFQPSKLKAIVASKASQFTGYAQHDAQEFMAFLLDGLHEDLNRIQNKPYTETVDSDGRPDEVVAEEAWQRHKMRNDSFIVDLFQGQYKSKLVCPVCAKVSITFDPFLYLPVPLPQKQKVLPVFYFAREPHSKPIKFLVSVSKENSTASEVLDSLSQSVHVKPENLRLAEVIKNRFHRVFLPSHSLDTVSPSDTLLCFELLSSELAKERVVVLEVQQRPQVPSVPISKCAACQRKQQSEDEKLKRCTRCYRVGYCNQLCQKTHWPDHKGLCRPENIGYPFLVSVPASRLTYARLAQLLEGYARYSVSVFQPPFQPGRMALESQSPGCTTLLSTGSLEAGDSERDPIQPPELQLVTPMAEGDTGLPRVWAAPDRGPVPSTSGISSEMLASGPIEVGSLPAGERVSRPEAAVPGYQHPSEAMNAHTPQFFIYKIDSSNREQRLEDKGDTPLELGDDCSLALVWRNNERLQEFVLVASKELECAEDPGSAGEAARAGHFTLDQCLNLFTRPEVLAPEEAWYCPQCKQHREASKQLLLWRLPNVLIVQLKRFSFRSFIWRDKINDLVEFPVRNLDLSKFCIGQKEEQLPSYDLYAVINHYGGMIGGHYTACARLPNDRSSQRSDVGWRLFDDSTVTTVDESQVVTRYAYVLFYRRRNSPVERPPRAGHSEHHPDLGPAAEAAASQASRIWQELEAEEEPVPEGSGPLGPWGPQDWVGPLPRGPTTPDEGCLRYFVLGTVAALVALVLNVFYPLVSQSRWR
In short: as §1

USP24 = USP24 (UniProt Q9UPU5)
Sequence of USP24 (Q9UPU5 whole entry): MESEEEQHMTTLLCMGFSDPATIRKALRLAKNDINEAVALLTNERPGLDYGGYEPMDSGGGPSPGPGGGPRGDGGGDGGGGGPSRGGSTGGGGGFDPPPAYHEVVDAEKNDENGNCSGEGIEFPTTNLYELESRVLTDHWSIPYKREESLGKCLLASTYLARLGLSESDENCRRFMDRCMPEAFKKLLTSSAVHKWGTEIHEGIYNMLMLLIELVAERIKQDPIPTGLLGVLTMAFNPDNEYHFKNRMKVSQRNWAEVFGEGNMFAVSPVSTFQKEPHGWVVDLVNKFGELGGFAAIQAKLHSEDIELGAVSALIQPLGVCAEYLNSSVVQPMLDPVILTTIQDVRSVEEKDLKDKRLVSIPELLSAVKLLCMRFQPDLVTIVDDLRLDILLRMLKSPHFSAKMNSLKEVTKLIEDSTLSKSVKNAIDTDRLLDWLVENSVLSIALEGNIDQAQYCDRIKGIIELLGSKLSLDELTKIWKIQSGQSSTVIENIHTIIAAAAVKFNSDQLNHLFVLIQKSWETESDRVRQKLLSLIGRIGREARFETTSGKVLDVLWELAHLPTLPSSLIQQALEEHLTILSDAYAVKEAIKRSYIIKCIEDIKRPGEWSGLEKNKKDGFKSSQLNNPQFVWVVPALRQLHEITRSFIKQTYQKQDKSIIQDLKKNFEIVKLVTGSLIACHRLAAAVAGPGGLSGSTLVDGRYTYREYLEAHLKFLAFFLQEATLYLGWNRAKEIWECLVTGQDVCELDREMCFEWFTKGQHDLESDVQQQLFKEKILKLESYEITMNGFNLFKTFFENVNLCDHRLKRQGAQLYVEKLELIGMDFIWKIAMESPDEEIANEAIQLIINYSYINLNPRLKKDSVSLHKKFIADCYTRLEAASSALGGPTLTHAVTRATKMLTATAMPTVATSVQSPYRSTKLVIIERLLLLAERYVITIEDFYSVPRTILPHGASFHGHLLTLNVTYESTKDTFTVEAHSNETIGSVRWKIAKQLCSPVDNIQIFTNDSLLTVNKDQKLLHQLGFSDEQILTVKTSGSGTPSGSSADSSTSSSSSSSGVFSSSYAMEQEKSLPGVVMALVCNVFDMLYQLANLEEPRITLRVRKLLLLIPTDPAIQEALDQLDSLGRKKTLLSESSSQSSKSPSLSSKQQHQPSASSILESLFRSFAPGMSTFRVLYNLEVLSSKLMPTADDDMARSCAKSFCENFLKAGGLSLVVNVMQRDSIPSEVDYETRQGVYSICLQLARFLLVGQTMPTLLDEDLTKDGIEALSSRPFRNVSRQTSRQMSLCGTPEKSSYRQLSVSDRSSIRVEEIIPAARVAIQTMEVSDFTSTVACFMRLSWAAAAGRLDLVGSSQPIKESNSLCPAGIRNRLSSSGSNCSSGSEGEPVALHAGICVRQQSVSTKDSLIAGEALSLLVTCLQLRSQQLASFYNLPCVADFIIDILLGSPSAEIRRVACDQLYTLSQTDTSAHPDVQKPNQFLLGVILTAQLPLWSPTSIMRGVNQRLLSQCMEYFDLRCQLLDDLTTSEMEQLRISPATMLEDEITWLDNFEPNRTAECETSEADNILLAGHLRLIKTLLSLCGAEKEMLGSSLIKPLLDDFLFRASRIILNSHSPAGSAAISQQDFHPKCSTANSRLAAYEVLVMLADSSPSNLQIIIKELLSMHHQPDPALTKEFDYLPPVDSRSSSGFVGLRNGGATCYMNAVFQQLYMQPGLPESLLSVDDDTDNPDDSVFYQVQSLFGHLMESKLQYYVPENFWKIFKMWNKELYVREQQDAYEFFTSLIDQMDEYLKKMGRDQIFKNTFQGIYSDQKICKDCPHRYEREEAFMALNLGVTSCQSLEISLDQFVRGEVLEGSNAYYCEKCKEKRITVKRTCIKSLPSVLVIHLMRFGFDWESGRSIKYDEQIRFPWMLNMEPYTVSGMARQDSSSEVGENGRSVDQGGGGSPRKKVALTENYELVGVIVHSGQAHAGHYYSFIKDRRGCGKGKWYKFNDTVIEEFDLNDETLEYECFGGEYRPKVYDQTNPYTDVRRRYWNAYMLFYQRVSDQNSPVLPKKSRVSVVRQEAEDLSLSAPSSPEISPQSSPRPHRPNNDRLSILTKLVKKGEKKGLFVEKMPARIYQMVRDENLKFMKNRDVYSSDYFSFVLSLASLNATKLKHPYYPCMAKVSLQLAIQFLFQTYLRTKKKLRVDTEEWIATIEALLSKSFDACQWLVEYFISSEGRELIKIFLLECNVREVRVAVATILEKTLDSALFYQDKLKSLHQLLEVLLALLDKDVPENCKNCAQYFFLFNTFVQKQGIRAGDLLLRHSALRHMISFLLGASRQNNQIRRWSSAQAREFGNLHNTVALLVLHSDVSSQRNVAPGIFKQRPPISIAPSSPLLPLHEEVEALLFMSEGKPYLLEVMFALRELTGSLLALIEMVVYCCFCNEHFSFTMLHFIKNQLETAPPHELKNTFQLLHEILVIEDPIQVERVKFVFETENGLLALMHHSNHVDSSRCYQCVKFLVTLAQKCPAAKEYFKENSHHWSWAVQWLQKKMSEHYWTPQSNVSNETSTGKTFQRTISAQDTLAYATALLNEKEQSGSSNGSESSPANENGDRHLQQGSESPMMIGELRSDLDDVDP
In short: as §1

USP25 = target: T2, USP25 (UniProt Q9UHP3)
T2 sequence (whole entry): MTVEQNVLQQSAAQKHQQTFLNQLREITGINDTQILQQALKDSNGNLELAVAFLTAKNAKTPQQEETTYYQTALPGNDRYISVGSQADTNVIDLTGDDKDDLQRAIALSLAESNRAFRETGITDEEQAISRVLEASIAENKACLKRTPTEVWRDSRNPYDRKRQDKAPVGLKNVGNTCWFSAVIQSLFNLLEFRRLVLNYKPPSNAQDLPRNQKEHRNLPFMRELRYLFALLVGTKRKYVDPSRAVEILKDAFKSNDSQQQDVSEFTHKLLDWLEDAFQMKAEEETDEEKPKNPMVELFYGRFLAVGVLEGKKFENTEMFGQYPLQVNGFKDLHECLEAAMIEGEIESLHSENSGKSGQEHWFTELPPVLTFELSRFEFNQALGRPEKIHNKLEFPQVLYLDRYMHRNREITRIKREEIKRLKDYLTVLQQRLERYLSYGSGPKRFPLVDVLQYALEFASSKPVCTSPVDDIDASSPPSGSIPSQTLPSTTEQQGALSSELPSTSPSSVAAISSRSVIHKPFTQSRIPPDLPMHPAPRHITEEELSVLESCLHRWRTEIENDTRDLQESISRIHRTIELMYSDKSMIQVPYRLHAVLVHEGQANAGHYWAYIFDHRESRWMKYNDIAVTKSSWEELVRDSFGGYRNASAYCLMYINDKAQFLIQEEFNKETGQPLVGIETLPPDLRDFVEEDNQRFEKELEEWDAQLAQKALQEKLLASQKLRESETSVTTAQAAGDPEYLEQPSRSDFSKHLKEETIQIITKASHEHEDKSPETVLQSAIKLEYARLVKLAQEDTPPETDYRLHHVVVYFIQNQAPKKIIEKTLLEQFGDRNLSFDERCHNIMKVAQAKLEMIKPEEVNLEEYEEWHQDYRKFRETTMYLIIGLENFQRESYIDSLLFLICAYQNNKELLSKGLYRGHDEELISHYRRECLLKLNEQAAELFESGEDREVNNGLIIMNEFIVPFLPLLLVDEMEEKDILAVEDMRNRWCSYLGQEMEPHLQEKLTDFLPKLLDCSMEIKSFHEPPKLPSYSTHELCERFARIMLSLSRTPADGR
In short: as §1

USP28 = target: T3, USP28 (UniProt Q96RU2)
T3 sequence (whole entry): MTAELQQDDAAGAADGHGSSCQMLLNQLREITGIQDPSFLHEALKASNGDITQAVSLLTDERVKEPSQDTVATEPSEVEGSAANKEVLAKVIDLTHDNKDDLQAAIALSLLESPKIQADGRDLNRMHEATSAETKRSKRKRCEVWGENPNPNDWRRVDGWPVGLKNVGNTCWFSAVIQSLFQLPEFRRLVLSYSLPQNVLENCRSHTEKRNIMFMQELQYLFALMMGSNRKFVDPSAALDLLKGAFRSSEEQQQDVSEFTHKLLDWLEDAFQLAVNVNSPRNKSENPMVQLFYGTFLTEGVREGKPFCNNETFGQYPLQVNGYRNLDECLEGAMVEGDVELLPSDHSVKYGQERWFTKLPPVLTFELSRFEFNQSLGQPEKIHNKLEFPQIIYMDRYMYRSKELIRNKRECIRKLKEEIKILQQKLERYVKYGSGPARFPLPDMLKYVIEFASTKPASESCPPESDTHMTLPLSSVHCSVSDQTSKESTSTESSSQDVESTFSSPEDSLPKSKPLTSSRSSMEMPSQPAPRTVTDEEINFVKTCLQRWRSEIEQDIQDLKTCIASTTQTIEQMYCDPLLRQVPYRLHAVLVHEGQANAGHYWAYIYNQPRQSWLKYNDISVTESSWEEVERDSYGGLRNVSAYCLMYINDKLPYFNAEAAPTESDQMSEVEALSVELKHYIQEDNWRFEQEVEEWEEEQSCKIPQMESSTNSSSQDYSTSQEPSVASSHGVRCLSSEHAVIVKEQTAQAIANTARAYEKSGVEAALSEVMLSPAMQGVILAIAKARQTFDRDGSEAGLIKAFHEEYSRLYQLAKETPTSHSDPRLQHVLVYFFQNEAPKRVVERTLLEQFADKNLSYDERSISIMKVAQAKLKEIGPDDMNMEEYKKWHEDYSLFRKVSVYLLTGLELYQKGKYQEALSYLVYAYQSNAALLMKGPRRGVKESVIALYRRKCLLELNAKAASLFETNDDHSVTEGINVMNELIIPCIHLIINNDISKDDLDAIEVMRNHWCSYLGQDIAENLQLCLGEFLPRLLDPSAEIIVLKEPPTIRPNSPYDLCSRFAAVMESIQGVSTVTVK
In short: as §1

Measured: log2 ratio of Biotin-Ahx-Ub-VS probe labelling

O=C(CCl)N1CCN(C(=O)Nc2ccccc2)CC1
inactive: USP16 0.0643 | USP19 -0.276 | USP24 0.00221 | USP25 -0.151 | USP28 -0.246
